Screens (PubChem)
AHR activator: activates the human aryl hydrocarbon receptor; P35869; AHR-responsive luciferase reporter cells, luminescence; activation, % at 5 µM; actives 2.5% (n = 320,000); AID 2796; in the data active = activation above about 47%;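 note: 0% = vehicle wells and 100% = reference agonist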
A3A deaminase: inhibitors of human APOBEC3A DNA deaminase; recombinant A3A, FAM/TAMRA ssDNA deamination fluorescence; AID 493011; inhibition, % at 20 µM; actives 0.41% (n = 330,000);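 active = at least 40% inhibition at 20 µM here, with at most 30% in a related deaminase screen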;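 note: plate controls were A3A with DMSO for no effect and wells lacking A3A enzyme for full effect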
NTR1 ag: agonists of human neurotensin receptor NTR1; P30989; activation, % at 20 µM; actives 0.17% (n = 330,000); NTR1-U2OS beta-arrestin-GFP spot imaging, agonist mode; AID 493036;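 active = activation at or above 40% of the spot to cytoplasm intensity ratio, with at least 20 cells analyzed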;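 note: 0% = DMSO without peptide and 100% = 100 nM NTR1 peptide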
APOBEC3G inh: inhibitors of human APOBEC3G DNA deaminase. recombinant A3G, ssDNA deamination FAM/TAMRA fluorescence. inhibition, % at 20 µM. actives 0.28% (n = 330,000). AID 493012;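 active = inhibition of at least 40% at 20 µM, with no more than 30% in the related APOBEC3A deaminase screen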;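 note: plate controls were DMSO wells with A3G for no effect and wells lacking A3G enzyme for full effect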
AHR act cf: human AHR activation, confirmation; shares compounds with AHR activator; human cells, AHR-responsive luciferase reporter, luminescence; activation, % at 9 µM; actives 87% (n = 2,300); AID 2845; in the data active = activation above about 49%;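 note: HepG2 hepatoma cells carrying a DRE-driven firefly luciferase reporter; 0% = vehicle wells and 100% = reference agonist wells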
PXR counter: PXR activation, counter-screen for AHR activators. shares compounds with AHR activator. cell-based PXR reporter, luciferase luminescence. activation, % at 11.6 µM. actives 88% (n = 2,300). AID 434939; in the data active = activation above about 11%;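 note: human hepatoma DPX-2 cells expressing full-length human PXR; 0% = DMSO and 100% = reference agonist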
Target sequence (O75469 whole entry, looked up): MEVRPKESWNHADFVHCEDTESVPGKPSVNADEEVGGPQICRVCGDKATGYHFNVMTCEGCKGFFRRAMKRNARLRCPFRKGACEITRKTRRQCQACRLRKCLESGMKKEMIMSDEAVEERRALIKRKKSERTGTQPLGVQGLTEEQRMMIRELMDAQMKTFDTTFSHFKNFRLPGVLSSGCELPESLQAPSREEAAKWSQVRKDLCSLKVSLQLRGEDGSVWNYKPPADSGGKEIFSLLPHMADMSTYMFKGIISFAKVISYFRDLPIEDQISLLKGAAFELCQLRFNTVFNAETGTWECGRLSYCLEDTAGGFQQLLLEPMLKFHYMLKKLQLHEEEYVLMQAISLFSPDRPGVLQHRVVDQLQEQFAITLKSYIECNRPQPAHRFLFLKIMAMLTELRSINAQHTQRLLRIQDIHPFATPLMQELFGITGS
Active calls of the source: *; / = not tested or not shown. Sampled rows, rich in hits. Any-hit rate of the full collection: about 3.2%.

SMILES	AHR activator	A3A deaminase	NTR1 ag	APOBEC3G inh	AHR act cf	PXR counter
CC(C)c1nnc(NC(=O)CCC(=O)NC2CCCCCCC2)s1	0	2	1	2	/	/
O=C(NCCN1CCN(Cc2ccccc2)CC1)C1c2ccccc2C(=O)N2CCc3ccccc3C12 (configuration not stated)	0	-1	0	-2	/	/
OCCOCCn1c(CCNc2nc(-c3ccc(F)cc3)cs2)nc2cc(C(F)(F)F)ccc21	91*	0	2	-2	50*	27*
CCCCN(Cc1ccco1)S(=O)(=O)c1ccc(-c2ccc(=O)[nH]n2)s1	5	6	1	5	/	/
Cc1ccc2nc(SCc3nc4c(cnn4-c4ccccc4)c(=O)[nH]3)[nH]c2c1	121*	-6	12	-10	29	37*
O=C(/C=C/c1ccco1)c1cccnc1	0	33	-2	7	/	/
Cc1nc(-c2ccc3c(c2)OCO3)cs1	9	-2	0	-2	/	/
CCCc1c(C(=O)N/N=C/c2sccc2C)nnn1-c1nonc1N	28	-3	0	-8	/	/
C=C(C)CNC(=S)N/N=C(\C)c1ccc(-n2ccnc2)cc1	94*	0	3	1	98*	36*
Cc1cc(C)n2nc(N)c(N=Nc3ccc(Cl)cc3)c2n1	109*	-3	1	-6	98*	31*
O=C(Nc1ccc2c(c1)OCO2)c1ccccc1	101*	0	-1	-5	52*	24*
Cc1ccnc(SCC(=O)c2ccc(Br)cc2)c1C#N	125*	-3	7	-10	125*	93*
CCNS(=O)(=O)c1cccc(C(=O)c2c(C)cc3ccccn23)c1	-3	-1	2	-4	/	/
COc1ccc(-c2ccc(-c3nnn(CC(C)=O)n3)cc2)cc1	5	-2	-2	-4	/	/
Cc1occc1-c1n[nH]c(=S)n1C	0	-4	0	9	/	/
CSc1c(CC(=O)Nc2ccc(F)cc2)n(Cc2ccccc2)c2ccccc12	2	-1	0	-3	/	/
CCOC(=O)C1=C(COC(=O)Cc2ccc(Cl)cc2)NC(=O)NC1C (configuration not stated)	0	4	0	3	/	/
O=C(O)C/C(=C\c1cccc(NC(=O)c2ccccc2Cl)c1)c1nc2ccccc2s1	6	3	1	0	/	/
COC(=O)/C(=C/c1ccc2c(c1)c1ccccc1n2C)NC(=O)c1ccccc1	82*	0	12	-6	104*	97*
C=CCNC(=O)c1cc(-c2ccncc2)nc2c(C)cc(C)cc12	81*	-1	1	-7	65*	45*
COc1cccc(NC(=S)NNC(=O)c2ccccc2OC(F)F)c1	3	5	0	1	/	/
COc1ccc2oc(C(=O)Nc3nc(C)cs3)c(C)c2c1	31	-3	3	-7	/	/
COc1ccc(CCNc2ncccc2C#N)cc1OC	18	-5	1	-3	/	/
O=C(CC1Nc2cccc3cccc(c23)NC1=O)Nc1ccccc1 (configuration not stated)	136*	32	-1	48	99*	79*
N#CSC(c1ccccc1)c1nc2ccccc2[nH]c1=O (configuration not stated)	6	-3	2	-7	/	/
SMILES	AHR activator	A3A deaminase	NTR1 ag	APOBEC3G inh	AHR act cf	PXR counter
NC1=NC(=O)/C(=C\c2ccsc2)S1	6	-3	1	-4	/	/
CN=C(Nc1ccc(Cl)cc1)c1ccc(C(F)(F)F)cc1	85*	-2	-1	-7	98*	45*
Cc1ccc(NC(=O)c2noc3c2CCc2ccccc2-3)cc1	102*	-1	3	-1	133*	20*
O=C(CC1C(=O)NCCN1Cc1ccccc1)NCCCOc1cccnc1 (configuration not stated)	-8	2	-1	-8	/	/
c1ccc(-c2nc3nc4ccccc4nc3n2Cc2ccco2)cc1	99*	-2	-1	4	71*	20*
O=[N+]([O-])c1ccccc1-c1nc(-c2ccc(Br)o2)no1	112*	3	1	3	109*	47*
Cn1c(C(=O)N2CCN(c3ccccc3)CC2)cc2cc(Cl)ccc21	8	-7	3	-2	/	/
N=c1n(CC(=O)c2ccc(Br)cc2)c2ccccc2n1Cc1ccccc1	124*	1	16	-6	81*	46*
CC(=O)N1CCN(S(=O)(=O)c2ccccc2)C1c1ccccc1 (configuration not stated)	102*	-2	-1	-3	9	63*
O=C(NC(=S)N1CCCc2ccccc21)c1ccc(Br)cc1	88*	2	-2	3	84*	20*
Cc1cccc2cc(C#N)c(SCCN3CCCCC3)nc12	81*	2	2	-3	101*	48*
O=C(Nc1nccs1)c1cc(-c2ccccc2)nc2ccccc12	25	-1	1	-1	/	/
Cc1c(C)c(C)c2[nH]c(-c3ccc4c(c3)OCO4)nc2c1C	102*	1	19	-3	102*	50*
O=C(CN1C2=NCCN2c2ccccc21)C12CC3CC(CC(C3)C1)C2	82*	6	1	1	48*	58*
Cc1c(NS(=O)(=O)c2cccs2)cccc1-c1nc2cccnc2s1	4	1	5	-3	/	/
O=C(Cc1cccs1)N1CCN=C1SCc1ccc(Br)cc1	17	1	4	-14	/	/
CN(C(=O)COC(=O)CNC(=O)c1ccccc1F)C1CCCCC1	1	1	0	-1	/	/
CC(Oc1cccnc1[N+](=O)[O-])C(=O)Nc1cccc(Cl)c1 (configuration not stated)	0	1	0	-5	/	/
COc1ccc(N2CCN(C(=O)c3cc4c(-c5ccc(Cl)cc5)nn(C)c4s3)CC2)cc1	90*	-2	5	-6	121*	33*
COc1ccc(OCC(=O)N/N=C2\CCCCc3ccccc32)cc1	2	-1	-1	-11	/	/
Cc1cc(-c2ccccc2)nc(N2CCN(c3ccccn3)CC2)n1	81*	-2	11	-4	93*	19*
CCN1CC(CN(C)Cc2nc(-c3ccc(C(F)(F)F)cc3)oc2C)CC1=O (configuration not stated)	116*	2	15	1	99*	64*
Cc1ccc(NCC(=O)N/N=C/c2c[nH]c3ccccc23)cc1	158*	-2	2	-4	111*	19*
CCCN(CC(=O)Nc1ccccc1OC)Cc1c(O)ccc2ccccc12	15	-2	1	-14	/	/
C/C(CC(=O)Nc1cc(Cl)ccc1Cl)=N\NC(N)=S	84*	-6	-3	-7	2	14*
C=CCn1c(=N)n(CC(=O)c2cccc([N+](=O)[O-])c2)c2ccccc21	85*	-1	6	-9	128*	58*
COc1ccc(-c2sc3ccc(OC)cc3c2-c2ccc(OC)nc2)cc1	8	-6	8	-9	/	/
N=c1c(S(=O)(=O)c2ccc(Cl)cc2)cc2c(=O)n3ccccc3nc2n1C1CCCC1	1	-4	7	-11	/	/
CCn1nc(C(=O)NNC(=O)c2cc(Cl)ccc2OC)c2ccccc2c1=O	47	-1	3	-5	/	/
